High-throughput results as filed in PubChem.
CXXC DNA block = qHTS Fluorescence Polarization Assay for Inhibitors of MLL CXXC domain - DNA interaction. Potency, µM (titrated, usually from 115 µM), without a hit: at the top dose activity change, negative = inhibition, most hits filed as inhibitors. AID 2662, 2010. actives 0.037% (n = 290,000). MLL-CXXC / FITC-HOXA9 DNA fluorescence polarization; active = well fitted inhibition curve with a large enough effect in the polarisation, with a control signal flat, not every such curve was filed as active; inconclusive = small, poorly fitted or top-dose-only effect, or effect the other way, or a change in a side signal; inactive = no such curve, though single readings can be large or run the other way; the % refers to the polarisation; note: potency is the fitted concentration of half-maximal effect
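Steps: dispense CXXC domain solution (7 uM) → pin compounds or unlabeled HOX-A9 DNA control → 5 min ambient → add FLSN-HOX-A9 solution (50 nM) → spin → 30 min ambient → fluorescence polarization. Tris pH 7.5/NaCl/DTT/BSA buffer.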
Menin-MLL TR inh = qHTS Assay for Inhibitors Targeting the Menin-MLL Interaction in MLL Related Leukemias: Competition With Texas Red Labeled MLL-derived Mutant Peptide; O00255; Menin + Texas Red MLL mutant peptide, fluorescence polarization; Potency, µM (titrated, usually from 61.6 µM), for the others: at the highest dose FP activity change, negative = inhibition, most hits filed as inhibitors; actives 0.23% (n = 270,000); AID 1768, 2009; active = well fitted inhibition curve with a large enough effect in the polarisation, with a control signal flat, not every such curve was filed as active; inconclusive = small, poorly fitted or top-dose-only effect, or effect the other way, or a change in a side signal; inactive = no such curve, though single readings can be large or run the other way; the % refers to the polarisation; note: potency is the fitted concentration of half-maximal effect; % of control where 0% means no effect
TRb-SRC2 inh = qHTS for Inhibitors of the Interaction of Thyroid Hormone Receptor and Steroid Receptor Coregulator 2; Thyroid hormone receptor beta (Homo sapiens), P10828; TRbeta-SRC2 peptide binding, fluorescence polarization; receptor liganded with 1 µM T3; Potency, µM (titrated, usually from 106 µM), for the others: at the highest dose activity change, negative = inhibition, actives largely listed as inhibitors; actives 0.065% (n = 280,000); active = well fitted inhibition curve with a large enough effect; inconclusive = small, poorly fitted or top-dose-only effect, or effect the other way;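 note: potency is the fitted concentration of half-maximal effect; plate controls were bound peptide for no effect and peptide without receptor for full effect; nearly all actives have a fitted effect of over 50% in size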
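Each compound concentration gave % activity, normalized to unbound and bound Texas Red SRC2 controls, from polarization read after 5 hr ambient incubation with T3-loaded human TRb LBD.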
TR SRC2 fluor cs = Total Fluorescence Counterscreen for Inhibitors of the Interaction of Thyroid Hormone Receptor and Steroid Receptor Coregulator 2; actives 0.29% (n = 280,000); Potency, µM (titrated, usually from 106 µM), without a hit: top-dose fluorescence change, negative = quenching; AID 1479, 2009; TRb/SRC2 Texas Red total fluorescence interference; active = well fitted curve in either direction with a large enough effect; inconclusive = small, poorly fitted or top-dose-only effect; note: potency is the fitted concentration of half-maximal effect; % is set by controls: 0 for no effect and ±100 for the full control effect
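Flags fluorescent or light-absorbing compounds by total fluorescence, S + 2P, at 555 nm excitation and 632 nm emission. Mixture: 20 nM Texas Red SRC2 peptide, 0.6 uM human TRb LBD, 1 uM T3, 5% DMSO; compound exposure 5 h at ambient temperature.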
Menin-MLL FL inh = qHTS Assay for Inhibitors Targeting the Menin-MLL Interaction in MLL Related Leukemias: Competition With Fluorescein Labeled MLL-derived Peptide. Fluorescence polarization, fluorescein-MLL peptide displacement from menin. FP activity change, % at 61.4 µM. 290,000 tested, under 10 active. AID 1766, 2009; active = well fitted curve in the direction sought with a large enough effect in the polarisation, not every such curve was filed as active; inconclusive = small, poorly fitted or top-dose-only effect, or effect the other way, or a change in a side signal; inactive = no such curve, though single readings can be large or run the other way; the % refers to the polarisation; note: % of control where 0% means no effect
Numbers without * were called inactive; ? = inconclusive; nt = no result given; [ ] = another dose, or the depositor's remark. A selection: hits, their analogues and other compounds. The true share with any hit is near 0.36%.

SMILES	CXXC DNA block	Menin-MLL TR inh	TRb-SRC2 inh	TR SRC2 fluor cs	Menin-MLL FL inh
CC(=O)c1ccc(NC(=O)Cn2c3ncccc3c(=O)n2-c2ccc(C)cc2)cc1	nt	nt	?	89µM*[quencher]	nt
CC(C)CNC1CS(=O)(=O)CC1O (configuration not stated)	-1%	nt	-2%	-5%	-1
C=CC1=C(C)C2=Cc3c(C=C)c(C)c4[n]3[Sn+2][n]3c(c(C)c(CCC(=O)O)c3=CC3=NC(=C4)C(C)=C3CCC(=O)O)=CC1=N2	nt	?	13µM*	?	?
COc1ccc(CN(C(=O)Nc2ccccc2)c2ccccn2)cc1OC	nt	nt	0%	7%	nt
CCCOc1ccc(N2C(=O)CC(N(Cc3ccc(OC)cc3)C(=S)Nc3ccccc3)C2=O)cc1 (configuration not stated)	8%	?	9%	7%	2
COc1cc(CN(C(=O)c2ccc(C)cc2)C2CCS(=O)(=O)C2)cc(OC)c1OC (configuration not stated)	nt	nt	-2%	2%	nt
Clc1ccc2c(c1)-n1cc(-c3ccccc3)nc1CO2	nt	nt	-10%	11µM*[quencher]	nt
COC(=O)c1ccc(NS(=O)(=O)c2ccc3[nH]c4c(c3c2)CCCCC4)cc1	nt	nt	-7%	?	nt
CCCN1C(=O)C2(c3ccccc31)c1c(oc3ccccc3c1=O)C(=O)N2CCCOC(C)C (configuration not stated)	nt	nt	-9%	-40%	nt
CCCCCCCCCCCCCc1ccccc1	nt	nt	-3%[201 µM]	-1%[201 µM]	nt
O=C(/C=C/c1ccc(Cl)cc1)c1cccnc1	16%	1%	-6%	-1%	0
COc1ccc(NS(=O)(=O)c2cc(NC(=O)C3CCCO3)ccc2N2CCCCC2)cc1 (configuration not stated)	-5%	13%	-8%	-2%	4
CCN1CCN(CCCNC(=O)Cn2c(-c3cccs3)cc3cc(F)ccc32)CC1	nt	nt	?	141µM*[quencher]	nt
CC(=O)[C@@H]1[C@H]2[C@H](C(=O)[C@H]3OC[C@@H]2O3)[C@H]2C=Cc3ccccc3N21	nt	?	6%	35µM*[fluorescent]	?
O=C(Nc1nc(-c2ccc3c(c2)Cc2ccccc2-3)cs1)c1ccccc1	5%	16µM*	-5%	-2%	2
CCCCCCCCCCCC[N+](C)(C)[O-]	nt	nt	2%[201 µM]	-4%[201 µM]	nt
COc1cc(C2c3c(oc4ccccc4c3=O)C(=O)N2c2ccccn2)cc(OC)c1OC (configuration not stated)	nt	nt	-10%	0.04µM*[quencher]	nt
O=C1CC(N(CCc2ccccc2)C(=S)Nc2ccccc2)C(=O)N1c1ccccc1 (configuration not stated)	4%	?	7%	4%	-2
C/C(=C\C(=O)c1ccccc1)Nc1ccc(O)cc1	-6%	?	?	-15%	5
CCOc1ccc(CN2C(=O)c3ccccc3C2C(=O)NCCc2ccc(OC)c(OC)c2)cc1 (configuration not stated)	nt	nt	0%	-1%	nt
CCOc1cccc(C2Nc3ccccc3-c3cc(C)nn32)c1O (configuration not stated)	nt	nt	-12%	0.0004µM*[quencher]	nt
O=C(O)C(Oc1ccc(Cl)cc1)Oc1ccc(Cl)cc1	nt	nt	5%[201 µM]	-2%[201 µM]	nt
Cc1cc2ccccc2n1CCNC(=O)C(C)C	3%	?	3%	-2%	2
COC(=O)c1c(-c2cccs2)csc1NC(=O)c1cccc(Cl)c1	nt	nt	?	1122µM*[quencher]	nt
CCOc1ccc(S(=O)(=O)Nc2cccc(-c3ccc(N4CCC(C)CC4)nn3)c2)cc1	nt	nt	7%	-15%	nt
SMILES	CXXC DNA block	Menin-MLL TR inh	TRb-SRC2 inh	TR SRC2 fluor cs	Menin-MLL FL inh
CC(=O)OC1CCC(C(C)(C)C)CC1 (configuration not stated)	nt	nt	5%[201 µM]	-2%[201 µM]	nt
CC(=O)CC(=O)Nc1ccc(C)cc1C	nt	nt	5%[201 µM]	-10%[201 µM]	nt
Cc1ccc(NC(=O)C2C3CCC(O3)C2C(=O)O)cc1C (configuration not stated)	4%	-3%	nt	nt	1
CCC(CNc1cc(OC)cc2cccnc12)NC1CCCCC1 (configuration not stated)	?	35µM*	?	5%	?
Cc1cccc(OCC(=O)N(Cc2ccc(N(C)C)cc2)Cc2ccco2)c1C	nt	nt	-26%[53 µM]	0.45µM*[quencher]	nt
COc1cc(OC)c(NC(=O)C2CCCN(c3ncnc4c3nc3n4CCCCC3)C2)cc1Cl (configuration not stated)	nt	nt	-8%	18µM*[quencher]	nt
CC(C)c1ccc2cc(C(C)C)ccc2c1	nt	nt	-2%[201 µM]	3%[201 µM]	nt
COc1ccc(NS(=O)(=O)c2cc(NC(=O)/C=C/c3cc(OC)ccc3OC)ccc2N2CCCCC2)cc1	3%	10µM*	6%[53 µM]	-1%[53 µM]	0
CC1(C)c2ccccc2N2CC(=O)N(CC(N)=O)C21C (configuration not stated)	14%	?	?	50µM*[fluorescent]	?
COc1cc(CC(=O)OCC(=O)Nc2cc([N+](=O)[O-])ccc2F)cc(OC)c1OC	-10%	14%	-26%[53 µM]	1000µM*[quencher]	8
C=CC(=O)OCC[N+](C)(C)C	nt	nt	2%[201 µM]	-2%[201 µM]	nt
Cc1ccccc1C(=O)Nc1cccc(N)c1	-1%	0%	5%	0%	0
COC(=O)C1=C(C)NC(C)=C([N+](=O)[O-])[C@@H]1c1ccccc1C(F)(F)F	nt	36%	0%	-22%	-2
O=C(/C=C/c1ccc(OCc2ccccc2)c(OCc2ccccc2)c1)c1cccnc1	17%	24%	-12%	1122µM*[quencher]	9
CN(C)[C@@H]1C(=O)C(C(=O)NCN2CCCC2)=C(O)[C@@]2(O)C(=O)C3=C(O)c4c(O)cccc4[C@@](C)(O)C3CC12 (some centres not stated)	6%	nt	-18%	?	nt
C(=C\c1ccccn1)/c1ccccn1	9%	13µM*	-8%	6%	-20
CC(C)(C)c1cc(C(C)(C)C)c(O)c(C(C)(C)C)c1	nt	nt	3%[201 µM]	3%[201 µM]	nt
Cc1ccccc1NC(=O)CCC(=O)OCC(=O)c1ccc(-c2ccccc2)cc1	-16%	35µM*	-7%	0%	-1
COc1ccc(-c2noc(CSc3nnc(Cc4ccccc4)n3-c3ccccc3)n2)cc1OC	nt	nt	-23%[53 µM]	0.28µM*[quencher]	nt
CCCN1C(=O)C2(c3ccccc31)c1c(oc3ccccc3c1=O)C(=O)N2CCO (configuration not stated)	nt	nt	-12%[53 µM]	32µM*[quencher]	nt
COc1cc(NS(=O)(=O)c2ccc(C)cc2)c2ncccc2c1	-3%	41%	1%	-5%	4
Cc1ccc2nc(-c3ccc(Cl)c(NC(=O)c4cccc([N+](=O)[O-])c4C)c3)oc2c1	nt	nt	-2%	16µM*[quencher]	nt
CCCCCCCCCCCCCCN(C)C	nt	nt	9%[201 µM]	-2%[201 µM]	nt
O=C(O)c1cccc(NC(=O)c2cccc(S(=O)(=O)Nc3cccc(F)c3)c2)c1	nt	nt	?	0.32µM*[quencher]	nt
CN(C)[C@H]1C(=O)C(C(=O)NCN2CCCC2)=C(O)[C@]2(O)C(=O)C3=C(O)c4c(O)cccc4[C@](C)(O)[C@H]3C[C@H]12	-23%	nt	?	14µM*[quencher]	nt
Cc1ccc(CNC(=O)CSc2ncc(S(=O)(=O)c3ccc(Br)cc3)c(=O)[nH]2)cc1	nt	nt	-27%[53 µM]	0.4µM*[quencher]	nt
